Assay results from PubChem BioAssay (EPA / NIEHS).
The source made the active and inactive calls. The calls were made as follows: active = hit-call score of the fitted dose curve at least 0.9, where 1 is the maximum; inactive = score below 0.9.

Key:
[1] = APR_HepG2_P-H2AX_72hr: Apredica 72-hour HepG2 Assay for H2AX Phosphorylation (AID 2282916); conditions: imaging, actives raise or lower the signal;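 also: phospho-histone H2A.x immunostain intensity per cell marking DNA damage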
Procedure, shortened: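 Readout: phospho-H2A.x immunofluorescence (FITC secondary) plus Hoechst nuclear stain, high-content imaging at 20x, six fields/well. HepG2, 72 hr compound exposure, 0.39–200 uM, final DMSO 0.5% v/v. Gain or loss fitted relative to DMSO baseline.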

[2] = APR_HepG2_MitoMembPot_72hr: Apredica 72-hour HepG2 Assay for Mitochondrial Membrane Potential (AID 2282917); conditions: imaging, actives raise or lower the signal
Procedure, shortened: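 HepG2 cells dosed 72 hr with compound at 0.39–200 uM in duplicate, 0.5% v/v DMSO final. Mitochondria stained with 250 nM MitoTracker Red CMXRos for 30 min before formaldehyde fixation, imaged by high-content fluorescence; bidirectional fit versus DMSO.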

[3] = APR_HepG2_MitoticArrest_72hr: Apredica 72-hour HepG2 Assay for Mitotic Arrest (AID 2282918); conditions: high-content imaging, actives raise or lower the signal
Procedure, shortened: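 High-content imaging of fixed human HepG2 cells after 72 h compound exposure (0.39–200 uM, duplicates, 0.5% DMSO); mitotic arrest scored from phospho-histone H3 and nuclear Hoechst staining relative to DMSO.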

[4] = APR_HepG2_MicrotubuleCSK_72hr: Apredica 72-hour HepG2 Assay for Microtubule CSK Stabilty (AID 2282919); conditions: HepG2 microtubule cytoskeleton, high-content imaging, actives raise or lower the signal
Procedure, shortened: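 HepG2, 72 hr cmpd exposure, 0.39–200 uM (10 pts, duplicate), 0.5% DMSO. 3.7% formaldehyde fix, 0.5% Triton perm, anti-alpha-tubulin/Cy5 plus Hoechst. HCS fluorescence intensity; bidirectional fit vs DMSO baseline; taxol as positive control.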

[5] = APR_HepG2_P-H2AX_24hr: Apredica 24-hour HepG2 Assay for H2AX Phosphorylation (AID 2282920); conditions: high-content imaging, actives raise or lower the signal
Procedure, shortened: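 High-content imaging of phospho-histone H2A.x immunofluorescence, nuclei counterstained with Hoechst 33342, in fixed HepG2 cells. Compounds ran 0.39–200 uM in duplicate for 24 h, final DMSO 0.5%. Signal change fitted both directions against DMSO.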

[6] = APR_HepG2_StressKinase_72hr: Apredica 72-hour HepG2 Assay for Stress Kinase (AID 2282921); conditions: HepG2 stress kinase (phospho-c-Jun) imaging, actives raise or lower the signal
Procedure, shortened: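 Phospho-c-Jun immunofluorescence measured by high-content imaging at 20x, six fields per well; bidirectional curve fitting against DMSO as baseline. Dosing: 0.39–200 uM, 72 h, 0.5% DMSO final.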

[7] = APR_HepG2_StressKinase_24hr: Apredica 24-hour HepG2 Assay for Stress Kinase (AID 2282922); conditions: HepG2 stress kinase (phospho-c-Jun) imaging, actives raise or lower the signal
Procedure, shortened: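 Read-out: phospho-c-Jun immunofluorescence (Cy3 secondary) quantified by high-content imaging at 20x, nuclei defined by Hoechst 33342. Human HepG2 liver cells dosed 24 hr, 0.39–200 uM, DMSO 0.5% v/v; gain or loss of signal fitted relative to DMSO.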

[8] = APR_HepG2_p53Act_72hr: Apredica 72-hour HepG2 Assay for p53 Activation (AID 2282923); conditions: high-content imaging, actives raise or lower the signal;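 also: average cellular p53 protein immunofluorescence intensity in HepG2 cells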
Procedure, shortened: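 Readout: p53 immunofluorescence quantified by automated high-content imaging at 20x, six fields per well, nuclei located via Hoechst. Dosing ran 72 hr over ten concentrations from 0.39 to 200 uM; bidirectional curve fitting against DMSO baseline.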

[9] = APR_HepG2_MitoMass_72hr: Apredica 72-hour HepG2 Assay for Mitochondrial Mass (AID 2282924); conditions: high-content imaging, actives raise or lower the signal;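 also: MitoTracker Red CMXRos stain intensity per cell imaged as mitochondrial mass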
Procedure, shortened: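 Read-out: MitoTracker Red fluorescence intensity from automated imaging (20x, six fields per well) in human HepG2 liver cells. Dosing ran 72 hr, 0.39–200 uM, 0.5% DMSO; bidirectional curve fitting versus DMSO baseline.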

[10] = APR_HepG2_NuclearSize_72hr: Apredica 72-hour HepG2 Assay for Nuclear Size (AID 2282925); conditions: high-content imaging, actives raise or lower the signal
Procedure, shortened: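 Read-out: nuclear diameter from Hoechst 33342 images (ArrayScan, 20x, six fields/well), via cell-cycle image analysis. HepG2 were dosed 0.39–200 uM for 72 hr in 0.5% DMSO. Bidirectional fit relative to DMSO.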

[11] = ATG_CRE_CIS: Attagene CIS-FACTORIAL HepG2 Assay for human cAMP Responsive Element (CRE) binding protein 3 (AID 2282926); conditions: HepG2 CRE cis-reporter, Attagene multiplexed mRNA; actives raise or lower the signal
Procedure, shortened: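 Endogenous transcription factor activity read via CRE-regulated reporter transcripts in transfected HepG2 cells. After 24 h exposure, RNA was reverse-transcribed, amplified, fluorescently labelled and sized by capillary electrophoresis; gain or loss fitted against DMSO.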

[12] = biological target: CCAAT/enhancer-binding protein beta (Homo sapiens) (UniProt P17676); experiment: ATG_C_EBP_CIS: Attagene CIS-FACTORIAL HepG2 Assay for human CCAAT/Enhancer Binding Protein (C/EBP) beta (AID 2282927); conditions: HepG2 Attagene cis-factorial transcription factor reporter; actives raise or lower the signal
CCAAT/enhancer-binding protein beta (Homo sapiens), sequence (P17676 whole entry, looked up): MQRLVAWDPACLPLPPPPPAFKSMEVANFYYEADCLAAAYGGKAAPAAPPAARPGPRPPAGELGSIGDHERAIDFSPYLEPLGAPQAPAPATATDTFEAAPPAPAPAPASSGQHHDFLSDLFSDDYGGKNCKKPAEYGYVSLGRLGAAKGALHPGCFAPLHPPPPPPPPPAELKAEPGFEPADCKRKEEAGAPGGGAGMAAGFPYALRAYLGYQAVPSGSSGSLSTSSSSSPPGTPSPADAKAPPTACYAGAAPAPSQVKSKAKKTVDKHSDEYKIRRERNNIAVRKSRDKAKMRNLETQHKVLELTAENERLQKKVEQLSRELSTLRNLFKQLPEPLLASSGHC
Procedure, shortened: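 HepG2 transiently transfected with multiplexed reporter units under cis-regulatory promoters reporting endogenous C/EBPb activity. After 24 h exposure, reporter mRNA assayed by RT-PCR, fluorescent labelling, HpaI digestion and capillary electrophoresis; bidirectional fitting versus DMSO.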

[13] = ATG_CMV_CIS: Attagene CIS-FACTORIAL HepG2 Assay for human CMV (Internal Marker) (AID 2282928); conditions: HepG2 CMV promoter reporter, transcription factor profiling; actives raise or lower the signal;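 also: endpoint acts as a background internal control marker rather than a target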
Procedure, shortened: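 Bidirectional fits against DMSO are applied to reporter mRNA, read by RT-PCR with capillary electrophoresis, from HepG2 cells exposed 24 h. The endpoint serves as an internal CMV background marker within the cis-factorial reporter panel.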

[14] = ATG_DR4_LXR_CIS: Attagene CIS-FACTORIAL HepG2 Assay for human Liver X Receptor (LXR), DR4 submotif (AID 2282929); conditions: HepG2 Attagene DR4 cis-reporter, mRNA transcription; actives raise or lower the signal
Procedure, shortened: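 After transient transfection with multiplexed cis-promoter reporter units, HepG2 cells received test chemicals for 24 h. Reporter mRNA induction, detected by fluorescence after RT-PCR and capillary electrophoresis, was scored relative to DMSO.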

[15] = biological target: Aryl hydrocarbon receptor (Homo sapiens) (UniProt P35869); experiment: ATG_Ahr_CIS: Attagene CIS-FACTORIAL HepG2 Assay for human Aryl Hydrocarbon Receptor (Ahr) (AID 2282930); conditions: HepG2 AhR cis-factorial reporter transcription; actives raise or lower the signal
Aryl hydrocarbon receptor (Homo sapiens), sequence (P35869 whole entry, looked up): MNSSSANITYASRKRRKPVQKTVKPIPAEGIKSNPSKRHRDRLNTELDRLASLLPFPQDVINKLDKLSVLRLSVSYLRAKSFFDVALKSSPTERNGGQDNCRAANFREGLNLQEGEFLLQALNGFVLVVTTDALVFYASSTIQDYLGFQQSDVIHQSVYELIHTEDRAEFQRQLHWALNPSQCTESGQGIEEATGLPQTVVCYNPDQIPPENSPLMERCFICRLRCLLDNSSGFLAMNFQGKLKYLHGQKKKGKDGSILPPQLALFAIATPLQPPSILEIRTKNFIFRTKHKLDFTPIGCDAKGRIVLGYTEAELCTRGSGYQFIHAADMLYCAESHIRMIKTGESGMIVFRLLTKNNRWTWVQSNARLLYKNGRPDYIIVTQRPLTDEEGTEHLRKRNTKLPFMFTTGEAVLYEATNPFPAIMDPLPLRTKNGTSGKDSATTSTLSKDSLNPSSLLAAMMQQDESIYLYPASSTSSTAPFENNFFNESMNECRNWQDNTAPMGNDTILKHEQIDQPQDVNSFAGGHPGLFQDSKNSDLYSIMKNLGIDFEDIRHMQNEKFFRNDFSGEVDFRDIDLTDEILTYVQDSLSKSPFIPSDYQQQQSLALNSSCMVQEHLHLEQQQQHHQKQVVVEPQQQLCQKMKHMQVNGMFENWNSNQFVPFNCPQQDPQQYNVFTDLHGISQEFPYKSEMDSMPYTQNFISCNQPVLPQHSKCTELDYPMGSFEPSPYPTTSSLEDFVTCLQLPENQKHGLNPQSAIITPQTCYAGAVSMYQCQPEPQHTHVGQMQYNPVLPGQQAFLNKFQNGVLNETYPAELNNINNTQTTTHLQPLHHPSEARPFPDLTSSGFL
Procedure, shortened: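 HepG2 cells transiently transfected with cis-element-driven multiplexed reporter units; endogenous AhR activity read as reporter mRNA 24 h after dosing, via RT-PCR, 6-FAM labelling, HpaI digestion and capillary electrophoresis. Bidirectional fit relative to DMSO.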

[16] = ATG_AP_1_CIS: Attagene CIS-FACTORIAL HepG2 Assay for human Activator Protein 1 (AP-1) (AID 2282931); conditions: HepG2 Attagene cis-factorial AP-1 reporter mRNA; actives raise or lower the signal
Procedure, shortened: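 After 24 h incubation with test chemical, RNA from transfected HepG2 cells was reverse-transcribed, amplified, fluorescently labelled and digested before capillary electrophoresis. Reporters were driven by cis-regulatory promoters; activity fitted bidirectionally versus DMSO.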

[17] = ATG_AP_2_CIS: Attagene CIS-FACTORIAL HepG2 Assay for human Activator Protein 2 (AP-2) (AID 2282932); conditions: HepG2 AP-2 cis-reporter, Attagene transcription factor profiling; actives raise or lower the signal
Procedure, shortened: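 Read-out: fluorescent reporter mRNA via RT-PCR and capillary electrophoresis, 24 h post-dose in transiently transfected HepG2. Endogenous factors drive cis-promoter reporters; gain or loss of signal fitted bidirectionally against DMSO.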

[18] = ATG_BRE_CIS: Attagene CIS-FACTORIAL HepG2 Assay for human Bone Morphogenetic Protein (BMP) Response Element (BRE) (AID 2282933); conditions: HepG2 BMP response element reporter, Attagene transcription factor profiling; actives raise or lower the signal
Procedure, shortened: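 After a 24 h chemical treatment, transiently transfected HepG2 cells were lysed for RNA; reporter transcripts were quantified by fluorescent RT-PCR and capillary electrophoresis, normalised to DMSO.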

[19] = biological target: Transcription factor E2F1 (Homo sapiens) (UniProt Q01094); experiment: ATG_E2F_CIS: Attagene CIS-FACTORIAL HepG2 Assay for human E2F Transcription Factor 1 (AID 2282935); conditions: HepG2 Attagene cis-reporter, E2F reporter RNA transcripts; actives raise or lower the signal
Transcription factor E2F1 (Homo sapiens), sequence (Q01094 whole entry, looked up): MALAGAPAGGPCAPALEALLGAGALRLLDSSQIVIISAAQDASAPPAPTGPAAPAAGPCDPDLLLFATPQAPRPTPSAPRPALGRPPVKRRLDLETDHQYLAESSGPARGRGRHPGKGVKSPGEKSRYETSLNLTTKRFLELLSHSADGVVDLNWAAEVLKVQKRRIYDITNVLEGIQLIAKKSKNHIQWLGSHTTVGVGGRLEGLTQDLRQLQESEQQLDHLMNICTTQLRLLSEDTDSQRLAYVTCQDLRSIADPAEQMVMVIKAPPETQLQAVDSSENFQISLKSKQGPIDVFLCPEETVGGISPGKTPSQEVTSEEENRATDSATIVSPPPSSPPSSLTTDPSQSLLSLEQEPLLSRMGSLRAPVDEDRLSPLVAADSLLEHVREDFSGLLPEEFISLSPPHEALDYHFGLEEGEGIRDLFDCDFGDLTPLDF
Procedure, shortened: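 Transient MRTU transfection of HepG2; 24 h compound exposure; RNA → oligo(dT) RT → PCR → FAM label → HpaI cut → CE fluorescence. Gain/loss of signal fit against DMSO.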

[20] = biological target: Retinoic acid receptor alpha (Homo sapiens) (UniProt P10276); experiment: ATG_DR5_RAR_CIS: Attagene CIS-FACTORIAL HepG2 Assay for human Retinoic Acid Receptor Alpha (RARE), DR5 submotif (AID 2282934); conditions: HepG2 Attagene cis-factorial RARE DR5 reporter, mRNA; actives raise or lower the signal;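 as to AC50: reporter responds to endogenous RAR alpha beta and gamma in HepG2 not RARA alone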
Retinoic acid receptor alpha (Homo sapiens), sequence (P10276 whole entry, looked up): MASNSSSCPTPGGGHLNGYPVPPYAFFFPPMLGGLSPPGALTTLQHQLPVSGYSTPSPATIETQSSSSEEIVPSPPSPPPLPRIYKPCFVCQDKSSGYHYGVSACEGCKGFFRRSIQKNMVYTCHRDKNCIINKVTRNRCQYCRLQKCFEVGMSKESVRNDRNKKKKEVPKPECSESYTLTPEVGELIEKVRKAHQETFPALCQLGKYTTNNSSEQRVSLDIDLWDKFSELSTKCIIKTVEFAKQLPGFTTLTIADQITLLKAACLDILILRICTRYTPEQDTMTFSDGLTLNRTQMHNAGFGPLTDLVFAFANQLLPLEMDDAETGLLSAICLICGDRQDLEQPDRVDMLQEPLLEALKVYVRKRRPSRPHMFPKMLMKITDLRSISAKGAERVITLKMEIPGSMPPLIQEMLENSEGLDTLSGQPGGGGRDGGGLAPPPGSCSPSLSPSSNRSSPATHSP
Procedure, shortened: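 HepG2 cells transiently transfected with multiplexed reporter units; DR5 cis-element drives reporter through endogenous transcription factors. After 24 h dosing, reporter mRNA quantified by RT-PCR, fluorescent labeling, HpaI digestion and capillary electrophoresis; bidirectional fitting versus DMSO.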

Measured: AC50

CC[C@H](C)[C@H]1O[C@]2(C=C[C@@H]1C)C[C@@H]1C[C@@H](C/C=C(\C)[C@@H](O[C@H]3C[C@H](OC)[C@@H](O[C@H]4C[C@H](OC)[C@@H](NC)[C@H](C)O4)[C@H](C)O3)[C@@H](C)/C=C/C=C3\CO[C@@H]4[C@H](O)C(C)=C[C@@H](C(=O)O1)[C@]34O)O2
active: [2] 0.16 µM
not listed: [20]
inactive: all other assays above

CCOC(=O)COc1cc(-c2nn(C)c(OC(F)F)c2Cl)c(F)cc1Cl
not listed: [10]
inactive: all other assays above

CCOP(=S)(OCC)SCCSCC
not listed: [10] | [18]
inactive: all other assays above

FC(F)C(F)(F)OCC(Cn1cncn1)c1ccc(Cl)cc1Cl (stereo unspecified)
active: [1] 105 µM | [3] 100 µM | [4] 84.6 µM | [8] 116 µM | [11] 23.2 µM | [13] 16.2 µM | [14] 50 µM | [15] 33.3 µM | [20] 13 µM
not listed: [10] | [18]
inactive: all other assays above

CCCCSP(=O)(SCCCC)SCCCC
active: [2] 157 µM | [13] 39.3 µM | [14] 72.9 µM | [16] 70.1 µM | [18] 40.1 µM | [19] 58.3 µM
not listed: [10]
inactive: all other assays above

CC1=NNC(=O)N(/N=C/c2cccnc2)C1
not listed: [10]
inactive: all other assays above

CC(Oc1cccc(Cl)c1)C(=O)O (stereo unspecified)
not listed: [18]
inactive: all other assays above

CCC(CC)Nc1c([N+](=O)[O-])cc(C)c(C)c1[N+](=O)[O-]
active: [4] 108 µM | [14] 37.9 µM
not listed: [10] | [20]
inactive: all other assays above

CN(C)C(=O)Nc1cccc(C(F)(F)F)c1
not listed: [10] | [18]
inactive: all other assays above

CCCOc1nn(C(=O)NS(=O)(=O)c2ccccc2C(=O)OC)c(=O)n1C
not listed: [10] | [18]
inactive: all other assays above

CCOC(=O)CC(SP(=O)(OC)OC)C(=O)OCC (stereo unspecified)
not listed: [10] | [18]
inactive: all other assays above

Nc1nc(N)nc(NC2CC2)n1
not listed: [7]
inactive: all other assays above

CCCCOC(=O)c1ccccc1C(=O)O
not listed: [7]
inactive: all other assays above
